DT40 TDP1 no CPT: qHTS for Inhibitors of human tyrosyl-DNA phosphodiesterase 1 (TDP1): qHTS in cells in absence of CPT | 420,000 compounds, 15% hits | DT40 Tdp1-/- hTDP1 cells, no CPT, ATP luminescence, 48 h | Potency, µM (top dose mostly 46.2 µM), without a hit: top-dose activity change, negative = growth inhibition, usual class: inhibitors; also: potency is read from the fitted curve at half-maximal effect; nearly all actives have a fitted effect of over 55% in size
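A cellular qHTS used chicken DT40 cells lacking endogenous Tdp1 but carrying stably transfected human TDP1. Compounds were applied without camptothecin, and cell growth kinetics were judged by ATP-dependent luminescence after ≥48 hr.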
HT1080NT lethal: kills 2HG-producing HT-1080-NT fibrosarcoma cells; HT-1080-NT fibrosarcoma viability, CellTiter-Glo ATP luminescence, 48 h; AID 686970; 360,000 compounds, 1.6% hits; Potency, µM (series often up to 46.1 µM), inactives show top-dose activity, negative = less viability, actives largely listed as cytotoxic;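 also: NT is the 2HG producing partner of a matched IDH1 knockdown line; potency is read from the fitted curve at half-maximal effect; 0% = DMSO-treated cells and -100% = media-only wells without cells; nearly all actives have a fitted effect of over 55% in size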
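HT-1080-NT; 750 cells/well; 5% FBS RPMI; 48 h compound, 37 degrees C; CellTiter-Glo luminescence; curve fitting and curve-class assignment.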
TDP1 cell CPT: growth inhibition of DT40 Tdp1-/-;hTDP1 cells with camptothecin (screen for TDP1 inhibitors); AID 686979; 420,000 compounds, 12% hits; chicken DT40 Tdp1-/-;hTDP1 cells + 20 nM CPT, ATP luminescence, 48 h; Potency, µM (series often up to 46.2 µM), without a hit: at the top dose activity change, negative = growth inhibition, hits mostly inhibitors; also: potency is read from the fitted curve at half-maximal effect; nearly all actives have a fitted effect of over 55% in size
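Cell growth measured by CellTiter-Glo luminescence after a minimum 48 h, 37 C compound exposure with 20 nM CPT in Tdp1-knockout DT40 cells stably expressing hTDP1, seeded 400/well; qHTS titration format.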
IL-1B inflam inh: inhibitors of inflammasome signaling (IL-1 beta secretion). THP-1 LPS/ATP IL-1B secretion, AlphaLISA, 16 h; stronger effect = lower value. activity change, % at 57.5 µM. 360,000 compounds, 4.7% hits. AID 743279; in the data active = activity change below about -50%; inconclusive = mostly about -30% to -49%
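Secreted IL-1B measured by AlphaLISA bead assay after 16 h compound exposure of THP-1 cells; compounds (final up to 57.5 uM) added 1 h before LPS (250 ng/mL) and ATP (1.25 mM) stimulation; lower signal means less secretion.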
12-LOX inh: ALOX12 (human) lipoxygenase inhibition; P18054; purified 12hLO, xylenol orange hydroperoxide absorbance; Potency, µM (titrated, usually from 108 µM), without a hit: at the top dose activity change, negative = inhibition, usual class: inhibitors; 580,000 compounds, 1.1% hits; also: potency is read from the fitted curve at half-maximal effect
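Purified human 12hLO at 150 nM in 25 mM Hepes, 0.01% Triton X-100, pH 7.0, preincubated 15 min at room temperature with compound. Reaction started with 40 uM arachidonic acid, 30 min at room temperature. Hydroperoxide measured by Fe-xylenol orange, 573/405 nm absorbance ratio.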
HT1080 IDH1KD tx: HT-1080 IDH1 knockdown cell toxicity (counter line); HT-1080 IDH1 knockdown viability, ATP luminescence, 48 h; Potency, µM (titrated, usually from 46.1 µM), inactives show at the top dose activity, negative = toxicity, hits mostly cytotoxic; 360,000 compounds, 2% hits; AID 686971;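 also: potency is read from the fitted curve at half-maximal effect; 0% = DMSO wells and -100% = cell-free medium wells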
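In this qHTS, HT-1080 cells depleted of IDH1 are exposed for 48 h at 37 °C to compound titrations. Toxicity is scored from CellTiter-Glo luminescence, with DMSO as full viability and medium alone as none.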
* hit, by the source's call; u = inconclusive; x = not tested or not shown; [ ] = dose if it differs, or a comment. Shown is part of a subset that was picked to be rich in hits. Unless noted, calls follow the shape of the dose curve; as a rule, active = well fitted curve in the direction sought with a large enough effect; inconclusive = small, poorly fitted or top-dose-only effect, or another doubt; inactive = no such curve, though single readings can be large; an effect the other way counts as inactive or inconclusive. Unless noted, % is scaled to controls: 0 for no effect and ±100 for the full control effect.

SMILES | DT40 TDP1 no CPT | HT1080NT lethal | TDP1 cell CPT | IL-1B inflam inh | 12-LOX inh | HT1080 IDH1KD tx
CN(C)c1ccc(-c2cccc(C3CC=CC4C3C(=O)N(Cc3ccccc3)C4c3ccc(C(F)(F)F)cc3)c2)cc1 (configuration not stated) | 23µM* | 0% | 12µM* | 27 | -3% | 1%
O=C(Cc1c[nH]c2ccccc12)N1CCN(S(=O)(=O)c2cc(F)ccc2F)CC1 | x | x | x | x | 91% | x
O=C(Nc1nnc(-c2ccccc2)o1)C1CCCCC1 | u | -9% | u | 17 | 3% | -10%
Cc1noc(C)c1[S+](=O)([O-])N1CCC2(CC1)OCCN(Cc1ccccc1)C2=O | x | x | x | x | 17%[176 µM] | x
CCn1c(=O)c([N+](=O)[O-])c(Cl)c2ccccc21 | 2.6µM* | u | 2.9µM* | -96* | x | 3.7µM*
O=C(CNc1cccc(S(=O)(=O)N2CCCCCC2)c1)Nc1cccc([N+](=O)[O-])c1 | 23µM* | u | u | -25 | 370% | u
CCOc1ccc(/C=N/NC(=O)c2ccc(CSc3nc4ccccc4[nH]3)cc2)cc1 | 23µM* | u | 23µM* | 21 | 6% | u
CCN(CC)c1cc2c(cc1F)c(=O)c(S(=O)(=O)c1cc(C)ccc1C)cn2Cc1ccccc1 | 18µM* | x | u | x | u | x
Oc1c(C(c2ccco2)N2CCN(C(c3ccccc3)c3ccccc3)CC2)sc2ncnn12 (configuration not stated) | 21µM* | -28% | u | -64* | 31% | -13%
O=C(Nc1ccc2ccc(=O)oc2c1)C1=Cc2ccccc2OC=C1 | x | x | x | x | -3% | x
O=C(COc1ccc(Br)cc1F)OCC(=O)N1CCNC1=O | x | x | x | x | 12% | x
Cc1cc(C)c(NC(=O)/C(=C/c2ccccc2)c2ccccc2)c(C)c1 | 21µM* | -21% | 23µM* | 0 | -19% | 2%
COc1ccc(-c2nc3c(c(SCC(=O)N4CCCCC4)n2)Cc2c(CO)cnc(C)c2O3)cc1 | 1.3µM* | x | 2.6µM* | x | 0% | x
Cc1nc2c(C(=O)NC(C)c3ccccc3)cnn2c(C)c1Cc1ccccc1 (configuration not stated) | u | x | 13µM* | x | u | x
O=C(Nc1ccccc1F)N1CCN(c2ccc(Cl)cc2)CC1 | x | x | x | x | -12% | x
CCN(CC)CC(=O)N1c2ccccc2Sc2ccccc21 | -20% | 0% | u | -6 | -26% | 0%
Cc1ccc(O)c(C(CC(=O)NC(C)C)c2ccccc2)c1 (configuration not stated) | -3% | -1% | -2% | 0 | -8% | -1%
CCOC(=O)N1CCN(C(=O)C2CCN(S(=O)(=O)c3c(C)cc(C)cc3C)CC2)CC1 | 18µM* | -1% | u | -7 | 2% | -5%
CC(CN(C)C)CN1c2ccccc2Sc2ccccc21 (configuration not stated) | 18µM* | 16µM* | u | u | -27% | u
CC(C)(C)c1ccccc1NC(=O)COc1ncnc2ccccc12 | x | x | x | x | -56% | x
CCCC[C@@H](CNC)NC[C@H](NCCCCC1CCCCC1)C(C)C | 5.2µM* | u | 6.5µM* | u | 20% | u
CCOc1cc2c3c(c1)C(C)CC(C)(C)N3C(=O)C2=O (configuration not stated) | 18µM* | 5% | u | -15 | -13% | 3%

Screening data (PubChem BioAssay)
